This passage reports outcome and AC50 results from PubChem BioAssay (EPA / NIEHS).

Structures are written as SMILES. Values joined by “and” are separate entries in the source; they are usually repeats but may differ in a detail not shown here. Equal values may be shown once. Where a structure was tested more than once in an assay, its records may differ in their call. Active and inactive are the calls of the source. Rule for the calls: active = hit-call score of the fitted dose curve at least 0.9, where 1 is the maximum; inactive = score below 0.9.

Read-out in test [1]: Human Leukocyte Antigen - DR isotype (HLADR), HLA-DRA (gene 3122)
Kind of test: BSK_BE3C_HLADR: BioMAP Diversity Plus: BE3C Assay for Human Leukocyte Antigen - DR isotype (HLADR) Biomarker Activity (AID 2283032). Conditions: primary human bronchial epithelial cells; actives raise or lower the signal. In a few lines:
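Cell-surface HLA-DR ELISA readout at 24 h after dosing in the BE3C primary human lung bronchial epithelial system; gain or loss of signal against DMSO, with parallel sulforhodamine B staining of total protein for overt cytotoxicity.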

Read-out in test [2]: Vascular cell adhesion molecule 1 (VCAM1), VCAM1 (gene 7412)
Kind of test: BSK_4H_VCAM1: BioMAP Diversity Plus: 4H Assay for Vascular cell adhesion molecule 1 (VCAM1) Biomarker Activity (AID 2283033).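 For outcome: cell-surface VCAM-1 protein measured by ELISA.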 Conditions: primary human endothelial cells (HUVEC); actives raise or lower the signal. In a few lines: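 VCAM-1 ELISA read 24 h after chemical dosing of HUVEC in the BioMAP 4H system, with gain or loss of signal fitted relative to DMSO. Parallel SRB staining (560 nm) checked overt cytotoxicity.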

Read-out in test [3]: Interferon-gamma inducible Protein 10 (IP10), CXCL10 (gene 3627)
Kind of test: BSK_BE3C_IP10: BioMAP Diversity Plus: BE3C Assay for Interferon-gamma inducible Protein 10 (IP10) Biomarker Activity (AID 2283034). Conditions: primary human bronchial epithelial cells; actives raise or lower the signal. In outline: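 IP-10 quantified by ELISA in human primary bronchial epithelial cell cultures at 24 hours post-dosing. Gain or loss of signal fitted relative to DMSO; parallel SRB staining assessed overt cytotoxicity.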

Read-out in test [4]: Monokine induced gamma interferon (MIG), CXCL9 (gene 4283)
Kind of test: BSK_BE3C_MIG: BioMAP Diversity Plus: BE3C Assay for Monokine induced gamma interferon (MIG) Biomarker Activity (AID 2283035). Conditions: primary human bronchial epithelial cells; actives raise or lower the signal. In a few lines: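 hu bronchial epithelial 1° cells, 24 h cpd; MIG by ELISA; bidirectional fit, DMSO = baseline.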

Read-out in test [5]: Plasminogen activator inhibitor-1 (PAI1), SERPINE1 (gene 5054)
Kind of test: BSK_BE3C_PAI1: BioMAP Diversity Plus: BE3C Assay for Plasminogen activator inhibitor-1 (PAI1) Biomarker Activity (AID 2283037). Conditions: primary human bronchial epithelial cells; actives raise or lower the signal. In a few lines:
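PAI-1 was measured by ELISA in human primary bronchial epithelial cultures 24 h after chemical dosing, with cytotoxicity checked by SRB total-protein staining in parallel cultures. Activity was fitted in both directions relative to DMSO.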

Read-out in test [6]: urokinase plasminogen activator (uPA), PLAU (gene 5328)
Kind of test: BSK_BE3C_uPA: BioMAP Diversity Plus: BE3C Assay for urokinase plasminogen activator (uPA) Biomarker Activity (AID 2283038).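 For outcome: uPA protein level quantified by ELISA in cell cultures; uPA read one day after compound addition.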 Conditions: primary human bronchial epithelial cells; actives raise or lower the signal. In outline: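 Human primary bronchial epithelial cells were exposed to chemical for 24 h, then uPA levels were measured by ELISA. Responses were fitted bidirectionally against DMSO as negative control and baseline. Parallel SRB staining of total protein gauged overt cytotoxicity.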

Read-out in test [7]: Urokinase-type plasminogen activator receptor (uPAR), PLAUR (gene 5329)
Kind of test: BSK_BE3C_uPAR: BioMAP Diversity Plus: BE3C Assay for Urokinase-type plasminogen activator receptor (uPAR) Biomarker Activity (AID 2283039).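 For outcome: cells exposed to compound for one day before measurement.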 Conditions: primary human bronchial epithelial cells; actives raise or lower the signal. In outline:
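uPAR levels were measured by ELISA after 24 h compound treatment of primary human bronchial epithelial cells, fitted in both directions relative to DMSO. Parallel SRB staining served as the cytotoxicity read-out.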

Read-out in test [8]: Interleukin-6 (IL6), IL6 (gene 3569)
Kind of test: BSK_CASM3C_IL6: BioMAP Diversity Plus: CASM3C Assay for Interleukin-6 (IL6) Biomarker Activity for (AID 2283040). Conditions: primary human coronary artery smooth muscle cells; actives raise or lower the signal.

Read-out in test [9]: Tissue plasminogen activator (tPA), PLAT (gene 5327)
Kind of test: BSK_BE3C_tPA: BioMAP Diversity Plus: BE3C Assay for Tissue plasminogen activator (tPA) Biomarker Activity (AID 2283041).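 For outcome: tPA level quantified by ELISA one day after compound addition.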 Conditions: primary human bronchial epithelial cells; actives raise or lower the signal. In a few lines: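 tPA measured by ELISA 24 h after dosing human primary bronchial epithelial cells (BE3C system). Changes in either direction were fitted against DMSO. Parallel cultures were stained with SRB to flag overt cytotoxicity.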

Read-out in test [10]: Transforming growth factor beta 1 (TGFb1), TGFB1 (gene 7040)
Kind of test: BSK_BE3C_TGFb1: BioMAP Diversity Plus: BE3C Assay for Transforming growth factor beta 1 (TGFb1) Biomarker Activity (AID 2283036;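 for outcome: TGF-b1 protein level measured by ELISA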). Conditions: primary human bronchial epithelial cells; actives raise or lower the signal. In outline:
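ELISA readout of TGF-b1 from human lung bronchial epithelial primary cells, taken 24 h post-treatment. Gain or loss of signal fitted relative to DMSO baseline, with parallel SRB staining for overt cytotoxicity.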

For the compound `CCCCCCC(CO)CCCC` (stereo not drawn), the outcome in test [1], in test [2], in test [3], in test [4], in test [5] and in [6] was inactive. Further, the result in test [7], in test [8] and in test [9] was inactive.
The AC50 is the concentration giving half of the maximal activity seen. Take `CC(C=O)Cc1ccc(C(C)(C)C)cc1` (stereo not drawn): the concentration at half-maximal activity (AC50) in [1] is 28.9 µM (active); in test [2], 34.5 µM (active); in [3], 29.7 µM (active); in test [8] it was 28.5 µM (active); in test [9], 24.8 µM (active). The outcome in test [4], in test [10], in test [5], in test [6] and in test [7] was inactive.
For the compound `COc1cc(Cl)c(OC)cc1N`, the outcome in test [1], in test [2], in test [3], in [4], in test [10] and in test [5] was inactive. In addition, the result in test [6], in test [7], in test [8] and in [9] was inactive.
As for `CSCCC=O`, the result in test [1], in test [2], in [3], in [4], in [10] and in [5] was inactive. For the same compound, the outcome in test [6], in test [7], in test [8] and in test [9] was inactive.
For the compound `c1ccc(CCc2ccccc2)cc1`, the AC50 in [1] was 30.3 µM (active); in [2], 35.9 µM (active); in [3], 29.7 µM (active); in test [10] it was 27.8 µM (active); in test [5], 29.3 µM (active); in test [6], 28.9 µM (active). The values for the concentration at half-maximal activity (AC50) in test [7], in test [8] and in test [9] were 20 µM (active), 26.8 µM (active) and 30.6 µM (active), respectively. Besides, the result in test [4] was inactive.
On to `C=CC(C)(O)CCC=C(C)C` (stereo not drawn), for which the outcome in [1], in test [2], in [3], in test [4], in [5] and in [6] was inactive. Besides, the outcome in test [7], in [8] and in test [9] was inactive.
On to `CCCCOC(=O)CCCCCCCC(=O)OCCCC`, for which the outcome in test [1], in test [2], in test [3], in [4], in test [10] and in test [5] was inactive. The outcome in [6], in [7], in test [8] and in [9] was inactive.
Take `O=C(Nc1ccc2c(O)c(N=Nc3ccc(N=Nc4ccc(S(=O)(=O)O)cc4)cc3)c(S(=O)(=O)O)cc2c1)c1ccccc1`: the result in test [1], in test [2], in test [3], in test [4], in test [5] and in [6] was inactive. The outcome in [7] and in [8] was inactive. Also, the half-maximal activity concentration (AC50) in [9] was 5.36 µM (active) and 5.91 µM (active).
With `O=C1c2ccccc2C(=O)c2c(O)ccc(O)c21`, the outcome in test [1], in test [2], in [3], in test [4], in test [10] and in test [5] was inactive. In addition, the result in test [6], in test [7], in test [8] and in test [9] was inactive.
Consider `CC(CN=Cc1ccccc1O)N=Cc1ccccc1O` (stereo not drawn), for which the outcome in test [1], in test [2], in [3], in [4], in test [5] and in test [6] was inactive. In addition, the result in test [7], in test [8] and in test [9] was inactive. The AC50 in [8] is 8.95 µM (active); in test [9], 8.3 µM (active).
`CC=Cc1ccc(OCC)c(O)c1`: the result in [1], in test [2], in test [3], in test [4], in test [10] and in test [5] was inactive. Besides, the result in test [6], in [7], in test [8] and in test [9] was inactive.
On to `COc1ccc(CCN2CCC(Nc3nc4ccccc4n3Cc3ccc(F)cc3)CC2)cc1`, for which the AC50 in test [1] is 7.88 µM (active); in test [2], 0.0041 µM (active). Further, the outcome in test [3], in [4], in test [10], in test [5], in test [6] and in test [7] was inactive. Also, the outcome in [8] and in test [9] was inactive.
